Measurements published in PubChem BioAssay.
“And” between values parts separate entries of the source, which are not always exact repeats. Equal values may be shown once. For some of these results: Measured potencies and affinities stand elsewhere. A structure can be active in one record and inactive in another. The source made the active and inactive calls. Unless noted, how the calls were made is not given here.

Experiments:
[1] = antimalarial activity against Dd2 strain (AID 2302;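 active means growth inhibition above 50% at the single 2 µM test dose, taken to imply half-maximal potency below 2 µM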;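 further: 0% = DMSO untreated growth and 100% = chloroquine plus artemisinin killed control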); conditions: P. falciparum Dd2 in RBCs, LDH growth readout, 72 h; at 2 µM; stronger effect = higher value
[2] = HepG2 cytotoxicity, primary screen, cytotoxicity control for P. falciparum antimalarial project, cell-based, ATP luminescence (AID 2303;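 active means inhibition above 50%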;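 further: 0% = DMSO wells and 100% = digitonin-killed cells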); conditions: HepG2 viability, 24-48 h, at 10 µM, stronger effect = higher value
[3] = molecular target: L-lactate dehydrogenase (Plasmodium falciparum (isolate CDC / Honduras)) (UniProt Q27743); assay: PfLDH activity inhibition – cell lysate, 3D7 strain, counter-screen for P. falciparum growth inhibition project (AID 2304);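 further: 0% = vehicle and 100% = reference inhibitor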; conditions: P. falciparum 3D7 crude extract, LDH APAD/NBT absorbance; at 2 µM; stronger effect = higher value
[4] = inhibition of 3D7 malaria parasite growth – strain 3D7 (AID 2306);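 further: 0% = DMSO wells and 100% = chloroquine plus artemisinin control wells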; conditions: P. falciparum 3D7 erythrocytic growth, LDH absorbance, 72 h; at 2 µM; stronger effect = higher value
[5] = molecular target: Calcium-dependent protein kinase 1 (Plasmodium falciparum (isolate 3D7)) (UniProt P62344); assay: PfCDPK1 kinase inhibitors, biochemical, TCAMS library (AID 1159585; cut-off not given, nearly all actives have IC50 up to about 0.98 µM;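 further: inhibitors leave more ATP so luminescence rises with inhibition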); conditions: recombinant PfCDPK1, Kinase-Glo ATP depletion luminescence
[6] = molecular target: Plasmodium falciparum protein kinase 6 (PK6, PF3D7_1337100) (UniProt Q8IDW1); assay: PfPK6 kinase inhibitors, biochemical, TCAMS library (AID 1159586); conditions: recombinant PfPK6, Kinase-Glo ATP depletion luminescence
[7] = molecular target: Protein kinase 7 (PK7), Plasmodium falciparum 3D7 (PF3D7_0213400) (UniProt Q7YTF7); assay: inhibition of Plasmodium PK7 catalytic activity – biochemical, TCAMS antimalarial set, Kinase-Glo luminescence (AID 1159587); conditions: recombinant PfPK7, Kinase-Glo ATP depletion luminescence
[8] = molecular target: Calcium-dependent protein kinase 4 (Plasmodium falciparum (isolate 3D7)) (UniProt Q8IBS5); assay: PfCDPK4 kinase inhibitors, biochemical, TCAMS library (AID 1159588; cut-off not given, nearly all actives have IC50 up to about 0.91 µM); conditions: recombinant PfCDPK4, Kinase-Glo ATP depletion luminescence
Calcium-dependent protein kinase 4 (Plasmodium falciparum (isolate 3D7)), sequence (Q8IBS5 whole entry, looked up): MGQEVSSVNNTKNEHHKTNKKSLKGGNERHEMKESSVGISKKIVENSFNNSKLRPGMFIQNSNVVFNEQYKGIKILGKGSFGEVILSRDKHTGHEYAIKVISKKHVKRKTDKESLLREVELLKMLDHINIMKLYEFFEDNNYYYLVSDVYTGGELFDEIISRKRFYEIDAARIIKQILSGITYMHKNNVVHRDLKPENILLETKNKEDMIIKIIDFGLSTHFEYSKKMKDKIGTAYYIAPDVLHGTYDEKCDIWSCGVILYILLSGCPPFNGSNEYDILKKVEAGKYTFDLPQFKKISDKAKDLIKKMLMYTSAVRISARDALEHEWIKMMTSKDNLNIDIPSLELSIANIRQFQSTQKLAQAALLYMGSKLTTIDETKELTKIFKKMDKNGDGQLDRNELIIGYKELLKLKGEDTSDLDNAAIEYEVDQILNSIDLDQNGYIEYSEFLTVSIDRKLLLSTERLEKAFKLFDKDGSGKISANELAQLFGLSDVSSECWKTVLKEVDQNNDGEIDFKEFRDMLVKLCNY

Protein kinase 7 (PK7), Plasmodium falciparum 3D7 (PF3D7_0213400), sequence (Q7YTF7 1-343): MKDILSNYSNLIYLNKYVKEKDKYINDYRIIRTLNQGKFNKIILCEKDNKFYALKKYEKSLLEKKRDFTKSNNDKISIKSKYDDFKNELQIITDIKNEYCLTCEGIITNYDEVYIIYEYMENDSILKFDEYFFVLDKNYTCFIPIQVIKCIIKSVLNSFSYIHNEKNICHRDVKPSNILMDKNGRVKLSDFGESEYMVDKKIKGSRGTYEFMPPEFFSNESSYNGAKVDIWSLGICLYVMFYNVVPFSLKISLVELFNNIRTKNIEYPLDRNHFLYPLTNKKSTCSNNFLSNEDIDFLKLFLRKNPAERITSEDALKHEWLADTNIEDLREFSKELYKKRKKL
Calcium-dependent protein kinase 1 (Plasmodium falciparum (isolate 3D7)), sequence (P62344 whole entry, looked up): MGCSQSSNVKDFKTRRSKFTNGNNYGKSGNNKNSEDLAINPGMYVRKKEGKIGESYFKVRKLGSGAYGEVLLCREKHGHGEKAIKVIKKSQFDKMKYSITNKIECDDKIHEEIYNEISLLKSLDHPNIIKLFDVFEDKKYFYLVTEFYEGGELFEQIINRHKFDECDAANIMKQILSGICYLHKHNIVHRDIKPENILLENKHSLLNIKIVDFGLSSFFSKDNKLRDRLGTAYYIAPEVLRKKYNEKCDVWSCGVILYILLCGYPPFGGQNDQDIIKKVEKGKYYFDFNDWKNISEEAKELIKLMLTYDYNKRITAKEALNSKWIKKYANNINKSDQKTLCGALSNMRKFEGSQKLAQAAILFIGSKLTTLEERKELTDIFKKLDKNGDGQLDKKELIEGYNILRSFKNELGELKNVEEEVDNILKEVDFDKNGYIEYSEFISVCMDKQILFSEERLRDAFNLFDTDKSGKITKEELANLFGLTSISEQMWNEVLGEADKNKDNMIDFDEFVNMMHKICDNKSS
L-lactate dehydrogenase (Plasmodium falciparum (isolate CDC / Honduras)), sequence (Q27743 whole entry, looked up): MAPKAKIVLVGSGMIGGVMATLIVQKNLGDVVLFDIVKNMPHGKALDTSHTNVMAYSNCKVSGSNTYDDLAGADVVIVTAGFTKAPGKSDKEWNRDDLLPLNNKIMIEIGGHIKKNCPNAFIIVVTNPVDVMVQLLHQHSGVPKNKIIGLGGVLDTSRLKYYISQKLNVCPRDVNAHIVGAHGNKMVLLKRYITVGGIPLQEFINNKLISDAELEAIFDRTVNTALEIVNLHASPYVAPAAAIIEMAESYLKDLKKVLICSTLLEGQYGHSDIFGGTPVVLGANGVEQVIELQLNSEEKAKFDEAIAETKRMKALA
Plasmodium falciparum protein kinase 6 (PK6, PF3D7_1337100), sequence (Q8IDW1 1-305): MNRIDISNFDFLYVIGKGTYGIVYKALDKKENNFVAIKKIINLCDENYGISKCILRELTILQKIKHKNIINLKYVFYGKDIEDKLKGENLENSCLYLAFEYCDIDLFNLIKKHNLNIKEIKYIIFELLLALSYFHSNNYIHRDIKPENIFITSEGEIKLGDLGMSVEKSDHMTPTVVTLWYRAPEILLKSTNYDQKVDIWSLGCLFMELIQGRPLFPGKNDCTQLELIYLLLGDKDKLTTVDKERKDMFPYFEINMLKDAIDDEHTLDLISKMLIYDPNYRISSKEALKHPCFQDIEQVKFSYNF

SMILES	growth inhibition [1]	inhibition [2]	inhibition [3]	growth inhibition [4]	outcome [5]	outcome [6]	outcome [7]	outcome [8]
CO/C(=C\C=C\c1cc2cc(Cl)c(Cl)cc2[nH]1)C(=O)N[C@H]1CN2CCC1CC2	36% (inactive)	43% (inactive)	-2% (inactive)	82% (active)	inactive	inactive	inactive	inactive
OC(CNC1CCCCC1)c1ccc(Cl)c(Cl)c1 (configuration not stated)	96% (active)	17% (inactive)	-1% (inactive)	99% (active)	inactive	inactive	inactive	inactive
O=C(NC1CCC(CN2CCC(c3c[nH]c4ccccc34)CC2)CC1)c1cc(-c2ccccc2Cl)oc1C(F)(F)F (configuration not stated)	7% (inactive)	24% (inactive)	4% (inactive)	99% (active)	inactive	inactive	inactive	inactive
O=C(NC1CCC(CN2CCC(c3c[nH]c4ccccc34)CC2)CC1)NC12CC3CC(CC(C3)C1)C2 (configuration not stated)	46% (inactive)	37% (inactive)	7% (inactive)	96% (active)	inactive	inactive	inactive	inactive
O=C(/C=C/c1ccc(Cl)c(Cl)c1)NCCCCCN1C2CCC1CC(c1c[nH]c3ccccc13)C2 (configuration not stated)	4% (inactive)	54% (active)	-1% (inactive)	98% (active)	inactive	inactive	inactive	inactive
O=C(/C=C/c1ccc(Cl)c(Cl)c1)NC[C@@H]1CCC[C@H](CN2CCC(c3c[nH]c4ccccc34)CC2)C1	43% (inactive)	61% (active)	-4% (inactive)	98% (active)	inactive	inactive	inactive	inactive
Cc1cc(C2CCCCN2C)ccc1-c1ccc(C(=O)N2CCc3cc4c(cc32)C2(CCN(C)CC2)CO4)cc1 (configuration not stated)	94% (active)	37% (inactive)	1% (inactive)	95% (active)	inactive	inactive	inactive	inactive
Cc1ccc(CC(C)NC[C@H](O)c2cccc(Cl)c2)cc1 (some centres not stated)	47% (inactive)	15% (inactive)	-3% (inactive)	96% (active)	inactive	inactive	inactive	inactive
CC[C@H]1CN2CC[C@@H]1C[C@H]2[C@H](O)c1cc(-c2ccccc2)nc2ccc(O)cc12	99% (active)	14% (inactive)	-2% (inactive)	99% (active)	inactive	inactive	inactive	inactive
O=C(Nc1ccc(Oc2ccccc2)cc1)NC1CCC(CN2CCC(c3c[nH]c4ccccc34)CC2)CC1 (configuration not stated)	97% (active)	55% (active)	4% (inactive)	101% (active)	inactive	inactive	inactive	inactive
CC(=O)Nc1ccc(CN2CCC(N(C)c3cc(NC(=O)c4cccc(F)c4)ccn3)CC2)cc1	-1% (inactive)	4% (inactive)	2% (inactive)	85% (active)	inactive	inactive	inactive	inactive
O=C(NCc1ccccc1)c1nn(CCCN2CCC3(CC2)C(=O)NCN3c2ccccc2)cc1-c1ccc(Cl)c(Cl)c1	21% (inactive)	6% (inactive)	-5% (inactive)	88% (active)	inactive	inactive	inactive	inactive
CC[C@H]1CN2CC[C@H]1C[C@H]2[C@H](OC(=O)c1ccccc1)c1cc(C#N)nc2ccc(OC)cc12	49% (inactive)	19% (inactive)	-2% (inactive)	97% (active)	inactive	inactive	inactive	inactive
O=C(Nc1ccc(CN2CCC(c3c[nH]c4ccc(O)cc34)CC2)cc1)c1ccc(-c2ccccc2)cc1	100% (active)	33% (inactive)	1% (inactive)	100% (active)	inactive	inactive	inactive	inactive
Cc1[nH]c2ccc([N+](=O)[O-])cc2c1C1=CCN(C)CC1	68% (active)	6% (inactive)	4% (inactive)	86% (active)	inactive	inactive	inactive	inactive
CCCCCCC(C)c1cc(O)c2c(c1)OC(C)(C)c1ccncc1-2 (configuration not stated)	61% (active)	-3% (inactive)	-4% (inactive)	100% (active)	inactive	inactive	inactive	inactive
CC(C)CN1CCC(N(C)c2cc(NC(=O)c3cccc(F)c3)ccn2)CC1	10% (inactive)	8% (inactive)	-1% (inactive)	97% (active)	inactive	inactive	inactive	inactive
COC(=O)c1ccc(C[C@@H](C)NC[C@H](O)c2cccc(OCc3ccccc3)c2)cc1	37% (inactive)	11% (inactive)	1% (inactive)	86% (active)	inactive	inactive	inactive	inactive
COC(=O)c1sccc1NC(=S)NC1CCC(CN2CCC(c3c[nH]c4ccccc34)CC2)CC1 (configuration not stated)	54% (active) and 49% (inactive)	25% (inactive) and 34% (inactive)	0% (inactive) and -1% (inactive)	97% (active) and 100% (active)	inactive	inactive	inactive	inactive
O=C(/C=C/c1ccc(Cl)c(Cl)c1)N1CCC(CN2CCC(c3c(Br)[nH]c4ccccc34)CC2)CC1	99% (active)	41% (inactive)	-4% (inactive)	100% (active)	inactive	inactive	inactive	inactive
O=C(c1cc(C(=O)NCc2ccc(Cl)cc2)c(=O)n(Cc2ccc(Cl)cc2)c1)c1cc(F)ccc1O	2% (inactive)	7% (inactive)	-2% (inactive)	93% (active)	inactive	inactive	inactive	inactive
O=C(/C=C/c1cc(F)c(F)cc1F)N1CCC(CN2CCC(c3c[nH]c4ccccc34)CC2)CC1	3% (inactive)	26% (inactive)	1% (inactive)	93% (active)	inactive	inactive	inactive	inactive

SMILES	growth inhibition [1]	inhibition [2]	inhibition [3]	growth inhibition [4]	outcome [5]	outcome [6]	outcome [7]	outcome [8]
CC[C@H]1CN2CC[C@@H]1C[C@H]2[C@H](O)c1cc(N2CCC(C)CC2)nc2ccc(OC)cc12	98% (active)	16% (inactive)	1% (inactive)	99% (active)	inactive	inactive	inactive	inactive
CC(C)CNCc1cccc(-c2ccc(CN(C(=O)c3cccs3)C3CCN(Cc4ccccc4)CC3)cc2)c1	40% (inactive)	22% (inactive)	3% (inactive)	85% (active)	inactive	inactive	inactive	inactive
Cc1nc2ccccc2n1C1C[C@H]2CC[C@@H](C1)N2Cc1nccn1-c1ccccc1 (some centres not stated)	96% (active)	0% (inactive)	-4% (inactive)	94% (active)	inactive	inactive	inactive	inactive
CC(=O)C1(c2ccccc2)CCN(CCC2(c3ccc(Cl)c(Cl)c3)CN(C(=O)C3CCCCC3)CCO2)CC1 (configuration not stated)	99% (active)	3% (inactive)	-2% (inactive)	100% (active)	inactive	inactive	inactive	inactive
C/C=C1/CN2CC[C@H]1C[C@H]2[C@H](O)c1ccnc2ccc(O)cc12	11% (inactive)	-2% (inactive)	-3% (inactive)	99% (active)	inactive	inactive	inactive	inactive
CN1CC=C(c2c[nH]c3ccc(Sc4ccccc4)cc23)CC1	99% (active)	36% (inactive)	-2% (inactive)	98% (active)	inactive	inactive	inactive	inactive
CC(C)n1ncc2c(C(=O)Nc3ccc(C#N)c(Cl)c3)cc(C3CC3)nc21	15% (inactive)	20% (inactive)	2% (inactive)	93% (active)	inactive	inactive	inactive	inactive
Cc1cc(O)cc2c(C3CCN(CC4CCC(NC(=O)/C=C/c5ccccc5Cl)CC4)CC3)c[nH]c12 (configuration not stated)	84% (active)	21% (inactive)	1% (inactive)	99% (active)	inactive	inactive	inactive	inactive
CC[C@@]1(O)C(=O)OCc2c1cc1n(c2=O)Cc2c-1nc1cc3c(cc1c2CN1CCOCC1)OCO3	80% (active)	81% (active)	4% (inactive)	89% (active)	inactive	inactive	inactive	inactive
COc1ccc(-c2ccccc2)cc1NC(=S)NC1CCC(CN2CCC(c3c[nH]c4ccccc34)CC2)CC1 (configuration not stated)	98% (active) and 95% (active)	51% (active) and 27% (inactive)	-7% (inactive) and -5% (inactive)	102% (active) and 100% (active)	inactive	inactive	inactive	inactive
O=C(/C=C/c1ccc(Cl)c(Cl)c1)N1CCC(CN2CCC(c3c[nH]c4cc5c(cc34)OCO5)CC2)CC1	75% (active)	41% (inactive)	-2% (inactive)	102% (active)	inactive	inactive	inactive	inactive
O=[N+]([O-])c1ccc(Oc2c(Cl)cc(S(=O)(=O)NC3CCC(CN4CCC(c5c[nH]c6ccccc56)CC4)CC3)cc2Cl)c(Cl)c1 (configuration not stated)	64% (active)	30% (inactive)	-4% (inactive)	100% (active)	inactive	inactive	inactive	inactive
CNCCCCCCc1ccc(CC(C)NCC(O)c2cccc(Cl)c2)cc1 (configuration not stated)	76% (active)	22% (inactive)	4% (inactive)	94% (active)	inactive	inactive	inactive	inactive
CC(Cc1ccc(C2=CCNCC2)cc1)NCC(O)c1cccc(C(F)(F)F)c1 (configuration not stated)	-2% (inactive)	27% (inactive)	0% (inactive)	89% (active)	inactive	inactive	inactive	inactive
CC(Cc1ccc(OCCCCOc2ccccc2)cc1)NCCCN1CCOCC1 (configuration not stated)	78% (active)	98% (active)	-2% (inactive)	98% (active)	inactive	inactive	inactive	inactive
COc1cccc(CCNC(C)Cc2ccc(OCCCCOc3ccccc3)cc2)c1 (configuration not stated)	90% (active)	100% (active)	5% (inactive)	97% (active)	inactive	inactive	inactive	inactive
COc1cccc(C2(NC[C@@H](O)[C@H](Cc3ccccc3)NC(=O)c3ccccc3)CCCCC2)c1	67% (active)	14% (inactive)	-2% (inactive)	97% (active)	inactive	inactive	inactive	inactive
COc1cc(C(=O)NC2CCC(CN3CCC(c4c[nH]c5ccccc45)CC3)CC2)cc(Cl)n1 (configuration not stated)	45% (inactive)	33% (inactive)	-1% (inactive)	99% (active)	inactive	inactive	inactive	inactive
COCC(=O)N(Cc1cccc(-c2ccc(CNCCc3ccccc3)cc2)c1)C1CCN(Cc2ccccc2)CC1	45% (inactive)	44% (inactive)	4% (inactive)	93% (active)	inactive	inactive	inactive	inactive
Cc1ccc(-n2nc(C)c3c2NC(=O)CSC3c2ccsc2)cc1 (configuration not stated)	11% (inactive)	-14% (inactive)	2% (inactive)	97% (active)	inactive	inactive	inactive	inactive
CCCCCCCc1cc(O)c2c(c1)OC(C)(C)c1ccncc1-2	52% (active)	-7% (inactive)	0% (inactive)	95% (active)	inactive	inactive	inactive	inactive
Cc1c(C(=O)N[C@@H](C)c2ccccc2)c2cc(O)c(Br)cc2n1C1CCCCC1	95% (active)	4% (inactive)	-6% (inactive)	98% (active)	inactive	inactive	inactive	inactive
